Reference: PubChem BioAssay (NCI)
This is part of a sample that, as a whole, favours compounds with a hit. Of some 83,000 tested, about 20% had one in any assay.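 Step 1: grow cells in 96-well plates. Step 2: add test compound at a single concentration. Step 3: incubate 48 h. Step 4: record percent growth.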 Unmarked numbers belong to inactive results. Active and inactive are the calls of the source. The calls were made as follows: active = growth percent below 10; inactive = the rest.

How the values were obtained:
Test in all cases: NCI-60 one-dose screen, 48 h (100 = growth as untreated, 0 = no growth, -100 = all killed)
NCI-H23 lung = settings: 10 µM unless noted
NCI-H226 lung = settings: 10 µM unless noted
NCI-H322M lung = settings: 10 µM unless noted
HOP-62 NSCLC = settings: 10 µM unless noted
NCI-H460 lung = settings: 10 µM unless noted
NCI-H522 lung = settings: 10 µM unless noted
A549/ATCC NSCLC = settings: 10 µM unless noted
786-0 renal = settings: 10 µM unless noted
COLO 205 colon = settings: 10 µM unless noted
DU-145 prostate = settings: 10 µM unless noted
K-562 leukemia = settings: 10 µM unless noted
MALME-3M melanoma = settings: 10 µM unless noted
MDA-MB-231 breast = settings: 10 µM unless noted
RXF 393 renal = settings: 10 µM unless noted
SF-268 CNS = settings: 10 µM unless noted
SF-295 CNS = settings: 10 µM unless noted
SF-539 CNS = settings: 10 µM unless noted
UACC-257 melanoma = settings: 10 µM
M14 melanoma = settings: 10 µM unless noted
HOP-92 NSCLC = settings: 10 µM unless noted

| Compound | growth (NCI-H23 lung) | growth (NCI-H226 lung) | growth (NCI-H322M lung) | growth (HOP-62 NSCLC) | growth (NCI-H460 lung) | growth (NCI-H522 lung) | growth (A549/ATCC NSCLC) | growth (786-0 renal) | growth (COLO 205 colon) | growth (DU-145 prostate) | growth (K-562 leukemia) | growth (MALME-3M melanoma) | growth (MDA-MB-231 breast) | growth (RXF 393 renal) | growth (SF-268 CNS) [%] | growth (SF-295 CNS) | growth (SF-539 CNS) | growth (UACC-257 melanoma) | growth (M14 melanoma) | growth (HOP-92 NSCLC) [%] |
| --- | --- | --- | --- | --- | --- | --- | --- | --- | --- | --- | --- | --- | --- | --- | --- | --- | --- | --- | --- | --- |
| N#Cc1c(-c2ccccc2)cc(-c2c[nH]c3ccccc23)nc1-c1c[nH]c2ccccc12 | 95.6% | 89.9% | 105% | 92.7% | 106% | 97.1% | 98.7% | 102% | 108% | 108% | 101% | 99.8% | 92.6% | 95% | 96.1 | 96.4% | 98.6% | 107% | 101% |  |
| CCCCCCNC(=O)Oc1ccc(/C(=C(/C)c2ccccc2)c2ccc(OCCN(C)C)cc2)cc1 | 65.3% | 89.6% | 77.1% | 86.1% | 18.3% | 68.8% |  | 57.4% | 6.56% (active) | 83.2% |  | 37.6% | 52.2% | 46.5% | 69.1 | 90% | 46.9% | -55.9% (active) | -35.9% (active) | 44.5 |
| C=CCn1c(SCC(=O)Nc2cccc(C(=O)/C=C/c3cccc([N+](=O)[O-])c3)c2)nc2ccccc2c1=O | 89.3% | 83.6% | 95.4% | 108% | 93.4% | 89.3% | 94.1% | 94.8% | 117% | 94.1% |  | 90.1% | 90.1% | 84.6% | 92.5 | 93.5% | 96.7% | 99.3% | 84.2% |  |
| COc1cnc2c(c1)C(=O)c1c-2n(CCCNCC2CC2)c(=O)c2cc(F)ccc12 | -44.5% (active) | -14.1% (active) | -1.44% (active) | -31.6% (active) | -66.6% (active) | -55.3% (active) | -61.9% (active) | -32.4% (active) | -45.8% (active) | 4.61% (active) |  | -12.2% (active) | -25.2% (active) | -47.5% (active) | 14.6 | -7.51% (active) | -65.6% (active) |  | 15% |  |
| C/C(=N\NC(=S)Nc1ccc(Br)cc1)c1cc2ccccc2oc1=O | 34.1% | -17.8% (active) | 37.4% | 30.5% | 3.8% (active) | -14.4% (active) | 27.3% | 5.25% (active) | 71.1% | 29.4% | 9.69% (active) | 24% | 23.2% | -24.2% (active) | 14.5 | 32.1% | 20.9% | 10.1% | -28.8% (active) |  |
| Cn1cc(-c2nn3cc(-c4cccnc4)nc3s2)c2cc(F)ccc21 | 93.9% | 75% | 87.8% | 71.6% | 94.2% | 70.2% | 94.4% | 110% | 83.2% | 98.1% |  | 70.3% | 67% | 103% | 112 | 92.5% | 80.3% |  | 84.8% |  |
| CS(=O)(=O)c1ccc(-c2nn(-c3ccccc3)cc2/C=N/NC(=O)c2ccncc2)cc1 | 97.5% | 110% | 96.9% | 105% | 114% | 84.7% | 102% | 82.6% | 110% | 88.8% | 62.5% | 95.5% | 104% | 78.2% | 101 | 102% | 101% | 96.7% |  |  |
| CC[C@]12C=CCN3CC[C@]4(C(=C(C(=O)OC)C1)Nc1cc5c(cc14)[C@@H]1[C@H](O5)[C@@H](O)[C@@]4(CC)CC(C(=O)OC)=C5Nc6cc(OC)ccc6[C@@]56CCN1[C@@H]46)[C@@H]32 | -44.5% (active) | -1.39% (active) | 15% | 24.1% | 5.78% (active) | -11.8% (active) | 20% | -9.86% (active) | -29.2% (active) | 22.6% | 9.45% (active) | 25% | 20.4% | -39.2% (active) | 14.9 | 15.4% | -4.82% (active) | 29.5% | 9.29% (active) |  |
